Laboratory results reported in ChEMBL document CHEMBL3988442, “University of Dundee, Small-Polar-MMV Screening Library” (2021).

Columns and labels:
[1] = biological target: T1, Aspartate--tRNA(Asp/Asn) ligase (Mycobacterium tuberculosis (strain ATCC 25618 / H37Rv)) (UniProt P9WFW3); test: Assay for Asp RNA synthetase-1 from Mycobacterium tuberculosis; type: functional; design: scale not given: direction of the effect not stated beside the values; conditions: 30 µM; note: in the data most compounds retested in dose-response had high values
T1 sequence (whole entry): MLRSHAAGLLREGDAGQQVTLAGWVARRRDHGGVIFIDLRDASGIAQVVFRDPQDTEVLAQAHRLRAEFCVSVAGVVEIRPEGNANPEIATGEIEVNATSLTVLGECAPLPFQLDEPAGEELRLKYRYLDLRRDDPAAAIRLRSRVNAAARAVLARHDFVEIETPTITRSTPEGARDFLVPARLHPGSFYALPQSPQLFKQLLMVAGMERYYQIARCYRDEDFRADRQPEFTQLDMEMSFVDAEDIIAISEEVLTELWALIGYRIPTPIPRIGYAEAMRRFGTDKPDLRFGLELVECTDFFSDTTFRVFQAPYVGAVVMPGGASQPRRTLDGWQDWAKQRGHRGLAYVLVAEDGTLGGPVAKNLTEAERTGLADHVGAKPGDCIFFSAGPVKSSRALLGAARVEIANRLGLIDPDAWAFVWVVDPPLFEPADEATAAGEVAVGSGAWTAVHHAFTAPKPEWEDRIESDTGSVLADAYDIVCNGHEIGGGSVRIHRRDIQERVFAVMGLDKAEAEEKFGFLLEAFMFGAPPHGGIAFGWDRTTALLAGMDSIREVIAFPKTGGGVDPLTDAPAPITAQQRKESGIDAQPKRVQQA

[2] = biological target: Shiga toxin 2 (Escherichia coli O157:H7) (UniProt P09385+P09386); test: E. coli 0.157:H7 Shiga Toxin SOP - stx2 screening assay; type: functional; design: scale not given: direction of the effect not stated beside the values; conditions: 30 µM

| Compound | Percent Effect [1] [%] | Percent Effect [2] [%] |
| --- | --- | --- |
| Cc1ncc2c(n1)CN(CCCc1nc3ccccc3o1)CC2 | 6.8 | -10.6 |
| CCn1c(C)cc(C(=O)N2CCCC(c3nc(C)no3)C2)c1C (stereo unspecified) | 3.31 | 9.36 |
| CCN(CCNC(=O)c1ccccc1Br)C1CC1 | -1.24 | 9.65 |
| CC(O)CN1CCN(C(=O)c2cccn2Cc2ccncc2)CC1 (stereo unspecified) | -3.51 | 13.7 |
| CCN(CC)CCNC(=O)c1cc(C(C)C)nc(N2CCCC2)n1 | 2.18 | -34 |
| CCN(Cc1ccco1)C(=O)NCc1nnc2n1CCC2 | 0.859 | -4.02 |
| Cn1ccc(C(=O)NCc2cccc(NC(=O)C3CCC3)c2)cc1=O | -0.879 | -48 |
| CN(C)S(=O)(=O)N1CCN(C(=O)c2ccc3ccn(C)c3c2)CC1 | -0.254 | 4.4 |
| COc1ccccc1OCc1cc(C(=O)N2CCN[C@H](C)C2)n[nH]1 | 0.167 | -31.9 |
| Cc1ccc2c(ccn2CCC(=O)N2CCC(C(N)=O)CC2)c1 | 0.842 | -2.06 |
| CCc1nc(CN2CCCN(C(=O)c3c(C)noc3C)CC2)cs1 | 1.9 | -25.2 |
| Cc1ccn(-c2ccc(C(=O)N3CCCC(n4ccnc4)C3)cc2)n1 (stereo unspecified) | 3.8 | -14.7 |
| CC(C)c1ncc2c(n1)CN(Cc1nc(Cc3ccccc3)no1)CC2 | -4.05 | -0.282 |
| O=C(Cc1cccc(F)c1)NCCNCc1ccc2c(c1)CCO2 | -0.182 | -76.4 |
| Cn1cc(Br)c(=O)c(NS(=O)(=O)c2ccc(F)cc2)c1 | -2.87 | -1.63 |
| Cc1ccc(S(=O)(=O)N2C[C@H]3C[C@H](NC(=O)c4ccn(C)n4)[C@H]3C2)cc1 | 1.35 | -2.81 |
| COc1ccc(F)cc1C(C)NC(=O)c1nnc(C)s1 (stereo unspecified) | 1.79 | -5.21 |
| Cc1noc(C)c1C(=O)N1CC[C@H]2C[C@@H](c3ccncn3)O[C@@H]2C1 | 2.79 | 3.86 |
| COc1ccc(CN2C[C@@H]3COC[C@]3(COc3cccnc3)C2)cc1 | -3.56 | -5.5 |
| O=C(CN1CCCC1Cn1cccn1)NC1CCOCC1 (stereo unspecified) | -1.71 | 13.3 |

| Compound | Percent Effect [1] [%] | Percent Effect [2] [%] |
| --- | --- | --- |
| CC(NC(=O)CCc1cccs1)c1nnc2n1CCC2 (stereo unspecified) | -0.379 | 3.4 |
| CC(=O)N1CCCN(C(=O)NCc2ccccn2)CC1 | 3.93 | 16.9 |
| CC(CN1CCOCC1)NC(=O)NCc1ccc(Cl)s1 (stereo unspecified) | 2.25 | -2.94 |
| CN1C(=O)CC(c2cnn(C)c2)C12CCN(C(=O)C1CC=CC1)CC2 (stereo unspecified) | -2.73 | -0.198 |
| COc1ccc(-c2nnc(SCC(=O)NCC(C)C)[nH]2)c(OC)c1 | 6.14 | 6.1 |
| CO[C@H]1CN(C(=O)c2ccccn2)[C@@H]2CCCO[C@H]12 | 1.27 | 0.669 |
| c1cnn(CC2CN(c3ncnc4ccsc34)CCO2)c1 (stereo unspecified) | 1.65 | -10.2 |
| CCO[C@@H]1CCN(C(=O)c2cscn2)[C@@H]1Cc1cnn(C)c1 | -2.13 | 1.75 |
| O=C1CCC(C(=O)NCc2nncn2-c2ccccc2)CN1 (stereo unspecified) | 3.33 | 4.47 |
| CCc1cccc(OCC(=O)N2CCCC(n3cncn3)C2)c1 (stereo unspecified) | -0.88 | 26 |
| CN1CCN(CC2CC2)C(=O)c2cnc(N3CCCC3)nc21 | -0.103 | -25.1 |
| COC(=O)c1ccc2ccn(CC3CCCO3)c(=O)c2c1 (stereo unspecified) | 7.1 | 6.53 |
| COCC(=O)NCc1cc(=O)n2c(n1)CN(CC1CCOC1)CCC2 (stereo unspecified) | -4.6 | -5.14 |
| COCCNc1nc(C2CCCC2)nc2c1CCNCC2 | 2.87 | -36.8 |
| Cc1noc(C)c1-c1cccc(CC2CCN(C(=O)c3cc[nH]n3)C2)n1 (stereo unspecified) | -1.22 | 4.37 |
| NC(=O)CN1CCC(NC(=O)c2ccn(-c3cccc(F)c3)n2)CC1 | 2.51 | -20 |
| CC(C)(C)C(=O)N1CCC(c2nc(O)cc(-c3ccccn3)n2)CC1 | 5.88 | -6.29 |
| Cc1noc(C(C)C)c1C(=O)NCC(c1ccsc1)N(C)C (stereo unspecified) | 3 | -2.68 |
| CCS(=O)(=O)CCN1CCCC1c1noc(C2CC2)n1 (stereo unspecified) | -2.94 | -0.711 |
| Cc1nc2c(c(N3CC=CC3)n1)CCN(Cc1ccoc1)CC2 | -8.35 | -69.4 |

| Compound | Percent Effect [1] [%] | Percent Effect [2] [%] |
| --- | --- | --- |
| O=C(Cn1ccc2c(Cl)cccc21)N[C@@H](C(=O)O)c1ccccc1 | -6.24 | -13.8 |
| O=C(NC1CC(=O)N(Cc2cccc(F)c2)C1)c1ccncc1 (stereo unspecified) | 0.413 | -9.17 |
| O=C(NCc1cc[nH]n1)NCC(O)COc1cccc(F)c1 (stereo unspecified) | 1.72 | -40 |
| O=C(COc1ccc2c(c1)CCC2)N1CCOCC1c1ncon1 (stereo unspecified) | -4.77 | 22.5 |
| COC(=O)c1ccc(N2CCN(C(=O)c3cc(C)on3)C(C)C2)cc1 (stereo unspecified) | 5.2 | 23.5 |
| CCCNCc1cn(C)nc1-c1cccnc1 | -0.663 | -14.7 |
| CC(C)N(C)C(=O)C1=NOC2(CCN(C(=O)c3ccccn3)C2)C1 (stereo unspecified) | 2.07 | 3 |
| CCN1CC2(CC1=O)CN(Cc1cnn(C)c1)CCN(C(=O)C(C)C)C2 (stereo unspecified) | -1.53 | -10.1 |
| CCCn1nc(C)c(CNC(=O)C2COc3c(cccc3OC)C2)c1C (stereo unspecified) | 0.114 | -6.29 |
| c1cncc(CN2CCc3ncnc(C4CCOC4)c3CC2)c1 (stereo unspecified) | 3.1 | -17.7 |
| CC(NCc1ccccc1Br)c1ccc2[nH]c(=O)[nH]c2c1 (stereo unspecified) | 5.02 | -5.76 |
| CCn1nc(C(=O)N2CCCC(n3cncn3)C2)ccc1=O (stereo unspecified) | -5.19 | 18.8 |
| O=C(CC1CC1)N1CCn2cc(Cn3cncn3)nc2C1 | 3.1 | -11.8 |
| CN1CCN(Cc2cccnc2)C2(CCN(c3ncc(F)cn3)C2)C1=O (stereo unspecified) | 4.87 | -19.6 |
| O=C(c1cccc2cccnc12)N1CCCN(c2cccnn2)CC1 | -6.72 | 3.11 |
| Cc1nn(C)c(N(C)C)c1CNCC(O)COc1ccccc1 (stereo unspecified) | -5.92 | -12 |
| CC(C)Sc1ncccc1C(=O)NCc1ccc(CS(C)(=O)=O)cc1 | -3.16 | 13.1 |
| COCCN1CCN(CCS(=O)(=O)C(F)(F)F)CC1C (stereo unspecified) | -2.33 | 96.7 |
